From PubChem BioAssay (NCI) come the findings set out here.

A short description of this assay: NCI Yeast Anticancer Drug Screen. Data for the sgs1 strain (AID 173).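 Further: 0% = growth of vehicle-only control cultures.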 As to conditions: S. cerevisiae sgs1 mutant, active compounds read high. The method, then:
Growth inhibition of yeast strains with defined genetic alterations is measured as a screen for potential anti-cancer activity. Selected strains with alterations in DNA damage repair or cell cycle control were exposed to compounds and growth inhibition was measured relative to vehicle treated controls. The strain used in this assay is sgs1

Structures are written as SMILES. The panel holds about 79,000 compounds, 15% with a hit somewhere; the sample as a whole holds those more often. Calls of active or inactive are those of the source. No stated cut-off is given here; in the data, active means growth inhibition above about 70%; inactive means the rest.

In the case of `CC1=CC2C(C(C)C)CC1C1C(=O)OC(=O)C21` (stereo not given), the growth inhibition (at 1.2 µM) is -14% (inactive); the growth inhibition (at 3.7 µM) was -10% (inactive); the growth inhibition (at 11.0 µM) is 7% (inactive); the growth inhibition (at 33.0 µM) is 27% (inactive); the growth inhibition (at 100.0 µM) was 88% (active).
For `CN(CC(=O)O)c1ccc(/C=C/c2ccnc3ccccc23)cc1`, in that order: -2% (inactive), 0% (inactive), 4% (inactive), 22% (inactive) and 65% (inactive).
Take `COc1ccc(N=N/C(=N\NC(=O)c2cc(Br)ccc2O)c2ccc(N(CCC#N)CCC#N)cc2OC)cc1`: the growth inhibition reads like this: (at 1.2 µM) 34% (inactive); (at 3.7 µM) 37% (inactive); (at 11.0 µM) 33% (inactive); (at 33.0 µM) 42% (inactive); (at 100.0 µM) 71% (active).
For `NP1(Oc2ccc(F)cc2)=NP(N)(Oc2ccc(F)cc2)=NP(Oc2ccc(F)cc2)(Oc2ccc(F)cc2)=N1` (stereo not given), in that order: -3% (inactive), 0% (inactive), 12% (inactive), 51% (inactive) and 95% (active).
For the molecule `O=C1c2ccccc2C(=O)c2cc(S(=O)(=O)Nc3ccccc3)ccc21`, the growth inhibition runs as follows: (at 1.2 µM) 2% (inactive); (at 3.7 µM) 5% (inactive); (at 11.0 µM) 18% (inactive); (at 33.0 µM) 22% (inactive); (at 100.0 µM) 18% (inactive).
For the molecule `Cc1ccc(Nc2n[nH]c(=S)s2)cc1`, the growth inhibition is -34% (inactive) (at 1.2 µM); -36% (inactive) (at 3.7 µM); -25% (inactive) (at 11.0 µM); 41% (inactive) (at 33.0 µM); 88% (active) (at 100.0 µM).
For `Cc1cc(N=C2C=CC(=[N+](C)C)C=C2)c(N)cc1N` the same measures were -27% (inactive), -25% (inactive), 1% (inactive), 33% (inactive) and 61% (inactive).
Regarding `COc1ccc(N2CN(C)CSC2=S)cc1`, the growth inhibition was -43% (inactive) (at 1.2 µM); -41% (inactive) (at 3.7 µM); -39% (inactive) (at 11.0 µM); 7% (inactive) (at 33.0 µM); 71% (active) (at 100.0 µM).
